Assay in all cases: NCI-60 one-dose screen, 48 h (100 = growth as untreated, 0 = no growth, -100 = all killed)
What all share (conditions): 10 µM unless noted

Assay [1] concerns NCI-H23 lung.
Assay [2] concerns NCI-H226 lung.
In assay [3] the test system is NCI-H322M lung.
The test system of assay [4] is HOP-62 NSCLC.
The test system of assay [5] is NCI-H460 lung.
Assay [6] deals with HOP-92 NSCLC.
In assay [7] the test system is NCI-H522 lung.
Assay [8] concerns A549/ATCC NSCLC.
Assay [9] relates to 786-0 renal.
For assay [10], the system named is COLO 205 colon.
Assay [11] deals with DU-145 prostate.
For assay [12], the system named is K-562 leukemia.
Assay [13] concerns MALME-3M melanoma.
For assay [14], the system named is MDA-MB-231 breast.
The subject of assay [15] is RXF 393 renal.
Assay [16] has as its system SF-268 CNS.
The test system of assay [17] is SF-295 CNS.
Assay [18] relates to SF-539 CNS.
Assay [19] concerns UACC-257 melanoma.
Assay [20] deals with M14 melanoma.

These results are taken from PubChem BioAssay (NCI).

The panel holds about 83,000 compounds, 20% with a hit somewhere; the sample as a whole holds those more often.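 Each cell line was grown in a 96-well plate and treated with one concentration of compound for 48 hours. Values below 10 were considered active.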 A number with no mark means an inactive call. Activity calls are given as the source filed them.

In the case of `O=C(CCCCCCNC(=O)C(O)(O)C(F)(F)F)Nc1nc2ccccc2s1`, the growth in assay [1] was 3.62% (active); in assay [2], 25.4%; in assay [3], 8.24% (active); in [4], 0.982% (active); in assay [5], 8.87% (active); in assay [6] it was -5.22% (active). For the same compound, the growth in assay [7] is -35.8% (active); in [8], 4.79% (active); in [9], 20.3%; in assay [10], -68.5% (active); in [11] it was 6.73% (active); in assay [12] it was 11.2%. The growth was 14.4% in assay [13]; 23.5% in [14]; -47.3% (active) in [15]; 8.81% (active) in assay [16]; -36.5% (active) in assay [17]; 10.5% in assay [18]. The growth in assay [19] was 8.93% (active); in assay [20] it was 14.5%.

On to `CCNCCOc1ccc(/C(=C(/CC)c2ccc(Cl)cc2)c2ccc(OCCCN(C)C)cc2)cc1`, for which the growth in assay [1] is -87.3% (active); in assay [2], -66.4% (active); in [3] it was -95.4% (active); in [4], -80.1% (active); in assay [5] it was -74.2% (active); in [6] it was -74.6% (active). Besides, the growth in assay [7] is -76.7% (active); in assay [8], -60.9% (active); in [9], -86% (active); in assay [10] it was -82.3% (active); in assay [11], -91.7% (active); in [12], 0.0244% (active). The growth is -85.1% (active) in [13]; -87.2% (active) in assay [14]; -92.1% (active) in assay [15]; -66.7% (active) in assay [16]; -85.8% (active) in assay [17]; -93.9% (active) in assay [18]. The growth in assay [19] was -82.8% (active); in [20], -86.9% (active).

For `O=[N+]([O-])c1ccc(NC(=S)NNC(=S)Nc2ccc(F)cc2)cc1`, the growth was 89.6% in [1]; 94.2% in assay [2]; 76.9% in assay [3]; 97% in assay [4]; 90.9% in [5]; 72.9% in assay [6]. Also, the growth in [7] is 70.1%; in assay [8], 88.2%; in assay [9], 97.3%; in [10] it was 115%; in assay [11], 105%; in assay [12], 49.8%. Besides, the growth in assay [13] is 90.1%; in [14] it was 92.4%; in assay [15], 104%; in assay [16] it was 95.1%; in [17] it was 82.3%; in assay [18], 94.9%. Besides, the growth was 97.8% in assay [19] and 92.1% in [20].

For `Cn1cc(-c2nn3cc(-c4ccncc4)nc3s2)c2cc(Br)ccc21`, the growth in assay [1] is 63.1%; in assay [2], 83.5%; in assay [3] it was 81.3%; in [4], 71.6%; in [5] it was 54.9%; in assay [6], -0.882% (active). Moreover, the growth in assay [7] is 79.4%; in assay [8] it was 66.4%; in assay [9], 84.6%; in assay [10], 46.5%; in [11], 75.1%; in assay [12], 4.34% (active). Besides, the growth in assay [13] was 56.8%; in assay [14] it was 78.5%; in assay [15], 65.4%; in assay [16], 68.8%; in assay [17], 38.5%; in assay [18], 80.4%. The figures for the growth in [19] and in assay [20] were 98.3% and 52%, respectively.

For `FC(F)(F)c1cc(Br)cc(-c2cc(-c3ccc4c(c3)OCCO4)[nH]n2)c1`, the growth in assay [1] is 40.1%; in [2], 53.8%; in assay [3], 45.4%; in assay [4], 52.2%; in [5], 5.69% (active); in [6] it was 32%. In addition, the growth was 20.5% in assay [7]; 22.1% in [8]; 28.3% in [9]; -12.9% (active) in [10]; 23.8% in assay [11]; 14.6% in assay [12]. Moreover, the growth is 48.4% in assay [13]; 1.68% (active) in [14]; 31.6% in assay [15]; 41.7% in assay [16]; 12.3% in assay [17]; -5.31% (active) in assay [18]. Besides, the growth in assay [19] was 80.4%; in assay [20], 20.1%.

As for `O=C(CCCCCCNC(=O)C(O)(O)C(F)(F)F)Nc1ccc(Cl)cc1`, the growth in assay [1] was 24.3%; in assay [2], 66.6%; in assay [3], 44%; in [4], 4.42% (active); in assay [5], 23.3%; in [6], 6.13% (active). Besides, the growth in assay [7] was -22.3% (active); in [8] it was 20.7%; in [9], 35.7%; in [10], -57.4% (active); in [11], 17.6%; in assay [12], 14.4%. Moreover, the growth in assay [13] is 9.88% (active); in [14] it was 36.2%; in assay [15], -23.7% (active); in [16], 22%; in [17] it was 0.336% (active); in assay [18], 28.6%. For the same compound, the growth in assay [19] was 31%; in assay [20] it was 34.4%.

As for `O=S(=O)(Oc1ccc(-c2cn3ccsc3n2)cc1)c1cccc(C(F)(F)F)c1`, the growth in [1] was 109%; in assay [2], 90.2%; in [3], 103%; in assay [4], 110%; in assay [5] it was 104%; in [6], 106%. Besides, the growth was 94.6% in assay [7]; 98.9% in assay [8]; 102% in [9]; 113% in assay [10]; 103% in [11]; 96.9% in assay [12]. The growth in [13] was 91.3%; in [14] it was 101%; in assay [15], 100%; in assay [16] it was 110%; in [17], 98.3%; in [18], 101%. For the same compound, the growth in assay [19] was 99.6%; in assay [20] it was 101%.

On to `NS(=O)(=O)c1ccc(Nc2nc(Nc3ccccc3)nc(N3N=C(c4ccc(Cl)cc4)CC3c3ccc(Cl)cc3)n2)cc1` (stereo not given), for which the growth in assay [1] is 54.8%; in assay [2], 55.1%; in assay [3], 64.5%; in [4] it was 75.8%; in [5], 20.1%; in assay [6], 75%. Further, the growth in assay [7] is 83.6%; in [8] it was 66.7%; in assay [9], 65.8%; in assay [10], 8.73% (active); in assay [11], 50.4%; in [12], 32.5%. Moreover, the growth is 42.5% in [13]; 54.3% in [14]; -3.26% (active) in [15]; 59.4% in [16]; 56.7% in assay [17]; 58% in assay [18]. Besides, the growth is 65.8% in [19] and 34.6% in [20].
